# Values without a mark were called inactive. Active and inactive are the calls of the source. Unless noted, no stated cut-off is given here; in the data, active means inhibition above about 36%; inactive means the rest.
# Tests used:
# [1] = test system: transactivating tegument protein VP16 (Human herpesvirus 1); test: compounds suppressing VP16-driven luciferase signal – cell-based, luminescence, single concentration, counter-screen for SRC2 inhibitor project (AID 652007); conditions: cell-based VP16 transactivation luciferase reporter, at 8.9 µM, hits give high values
# [2] = target: Nuclear receptor coactivator 2 (Homo sapiens) (UniProt Q15596); test: inhibition of GAL4-SRC2 driven luciferase expression – cell-based, luminescence, HEK293, triplicate, confirmation (AID 652008;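 active means mean inhibition above 46.5%, the solvent-only control mean plus 3 SD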;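 further: 0% = DMSO-treated cells and 100% = Gossypol at 36 µM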); conditions: HEK293 GAL4-SRC2 luciferase reporter, at 8.9 µM, hits give high values
# Nuclear receptor coactivator 2 (Homo sapiens), sequence (Q15596 whole entry, looked up, the tested form may be a part): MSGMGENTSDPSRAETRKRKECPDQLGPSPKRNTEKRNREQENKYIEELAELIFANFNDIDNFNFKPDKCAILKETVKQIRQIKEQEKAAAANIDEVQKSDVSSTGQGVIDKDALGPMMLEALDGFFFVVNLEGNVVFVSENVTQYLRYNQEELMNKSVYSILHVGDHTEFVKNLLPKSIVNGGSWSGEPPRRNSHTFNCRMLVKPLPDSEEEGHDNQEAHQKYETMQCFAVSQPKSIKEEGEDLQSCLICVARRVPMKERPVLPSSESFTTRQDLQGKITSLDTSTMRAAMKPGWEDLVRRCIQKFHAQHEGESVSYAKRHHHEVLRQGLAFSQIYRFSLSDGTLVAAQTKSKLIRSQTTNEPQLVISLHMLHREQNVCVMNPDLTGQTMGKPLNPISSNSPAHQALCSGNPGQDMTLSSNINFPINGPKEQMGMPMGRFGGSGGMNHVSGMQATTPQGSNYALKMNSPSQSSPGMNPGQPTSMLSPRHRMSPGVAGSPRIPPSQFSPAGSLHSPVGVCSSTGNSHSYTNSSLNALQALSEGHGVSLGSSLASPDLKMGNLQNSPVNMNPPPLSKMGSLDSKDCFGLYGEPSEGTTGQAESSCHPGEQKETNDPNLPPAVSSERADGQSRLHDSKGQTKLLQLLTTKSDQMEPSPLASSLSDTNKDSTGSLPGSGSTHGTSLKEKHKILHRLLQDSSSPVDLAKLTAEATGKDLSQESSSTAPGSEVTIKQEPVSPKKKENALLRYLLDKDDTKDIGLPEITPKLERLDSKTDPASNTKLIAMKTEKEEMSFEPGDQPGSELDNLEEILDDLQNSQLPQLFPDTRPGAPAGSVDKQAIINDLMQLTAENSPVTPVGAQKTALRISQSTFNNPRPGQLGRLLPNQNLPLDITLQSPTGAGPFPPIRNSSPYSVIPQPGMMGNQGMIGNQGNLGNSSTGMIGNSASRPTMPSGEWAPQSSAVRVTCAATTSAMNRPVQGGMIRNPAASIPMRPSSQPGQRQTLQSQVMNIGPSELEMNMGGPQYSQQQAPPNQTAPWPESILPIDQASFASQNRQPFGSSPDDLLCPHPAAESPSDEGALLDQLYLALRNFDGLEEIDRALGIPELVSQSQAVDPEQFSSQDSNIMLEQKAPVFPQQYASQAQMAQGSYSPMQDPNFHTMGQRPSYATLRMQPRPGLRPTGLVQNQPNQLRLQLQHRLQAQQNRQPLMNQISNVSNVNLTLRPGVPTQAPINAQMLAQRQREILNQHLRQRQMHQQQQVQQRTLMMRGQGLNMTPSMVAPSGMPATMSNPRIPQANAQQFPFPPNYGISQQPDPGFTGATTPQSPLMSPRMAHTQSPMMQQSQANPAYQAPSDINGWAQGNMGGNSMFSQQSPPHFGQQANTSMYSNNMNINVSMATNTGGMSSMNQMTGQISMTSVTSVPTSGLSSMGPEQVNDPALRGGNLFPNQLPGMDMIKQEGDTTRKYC
Structure (SMILES),inhibition [1] [%],inhibition [2]
CCCCC(=O)NC(c1ccccc1OC)c1ccc2cccnc2c1O (centres undefined),-16.1,28.1%
Cc1nc([N+](=O)[O-])c(Sc2nc3ccc([N+](=O)[O-])cc3[nH]2)n1Cc1ccccc1,-6.71,46.7% (active)
CN(Cc1ccccc1)C(=O)c1ccc(NC(=O)C2CCN(C(=O)OC(C)(C)C)CC2)cc1,15.8,60.4% (active)
O=C(O)c1ccccc1C=NN1CCCCCC1,-9.35,-24.3%
COc1ccc(-c2nc3ccccn3c2NC2CCCCC2)cc1SC1CCCCC1,17.4,-1.51%
COc1ccc([N+](=O)[O-])c(S(=O)(=O)c2ccc(Cl)cc2)n1,8.89,52.3% (active)
[2H]C(CCOS(N)(=O)=O)c1ccc(C(C)(C)C)cc1 (centres undefined),13.7,41.4%
O=S(=O)(c1cc(C(F)(F)F)ccc1Cl)N1CCN(c2ncnc3ccccc23)CC1,17.2,18.7%
CC(=O)c1ccc(OC2(C)CCN(Cc3ccc(OC(F)(F)F)cc3)C2)cc1 (centres undefined),-12.4,-13.5%
COc1ccc(OC)c(C2C(C#N)=C(N)Oc3c2c(C)nn3-c2cccc(Cl)c2)c1 (centres undefined),3,4.46%
O=[N+]([O-])c1ccc(Oc2ccc(F)cc2Br)c2ccncc12,7.49,50.2% (active)
CCCC1=Nc2cc(C(=O)NCCCOCC)ccc2Sc2ccccc21,-2.83,15.5%
